This is a sample that favours compounds with a hit; in the whole collection about 2.5% have one here.
Cruzain noTriton: blocks cruzain activity in detergent-free assay; purified cruzain, Z-FR-AMC fluorescence, no detergent; Potency, µM, without a hit: max response, negative = inhibition, most hits filed as inhibitors; 200,000 compounds, 2.3% hits;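 also: plate controls were enzyme without inhibitor for no effect and buffer without enzyme for full effect; nearly all actives have a fitted effect of over 40% in size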
Target sequence (P25779 123-467 limits assumed): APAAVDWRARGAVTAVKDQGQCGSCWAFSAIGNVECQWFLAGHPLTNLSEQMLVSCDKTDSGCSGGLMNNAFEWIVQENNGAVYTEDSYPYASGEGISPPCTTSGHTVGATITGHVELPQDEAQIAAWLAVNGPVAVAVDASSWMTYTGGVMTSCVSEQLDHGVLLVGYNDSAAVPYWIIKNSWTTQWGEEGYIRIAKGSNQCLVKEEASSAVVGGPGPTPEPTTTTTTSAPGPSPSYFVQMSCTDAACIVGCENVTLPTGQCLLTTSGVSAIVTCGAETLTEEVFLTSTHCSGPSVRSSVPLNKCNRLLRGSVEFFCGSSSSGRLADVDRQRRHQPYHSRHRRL
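Purified cruzain at 1.5 nM, pre-incubated 15 min with compound at room temperature in 100 mM sodium acetate pH 5.5, 5 mM DTT, 0.00005% Triton X-100. Reaction started with 2 uM Z-FR-AMC; AMC fluorescence increase over 60 s gives rate.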
Cruzain inh Det: cruzain (T. cruzi) inhibition with detergent | P25779 | purified cruzain, Z-FR-AMC fluorescence, 0.01% Triton | Potency, µM, inactives show max response, negative = inhibition, usual class: inhibitors | 200,000 compounds, 0.43% hits;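 also: plate controls were neutral wells for no effect and buffer without enzyme for full effect; nearly all actives have a fitted effect of over 40% in size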
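Enzyme 1.5 nM, Z-FR-AMC 2 uM, NaOAc 100 mM pH 5.5, DTT 5 mM, Triton X-100 0.01%; 15 min RT compound preincubation; kinetic ex360/em450, 60 s delta.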
An asterisk follows results filed as active. Calls follow the shape of the dose curve; as a rule, active = well fitted curve in the direction sought with a large enough effect; inconclusive = small, poorly fitted or top-dose-only effect, or another doubt; inactive = no such curve, though single readings can be large; an effect the other way counts as inactive or inconclusive. Potency is read from the fitted curve at half-maximal effect.

Results for O=c1c2c(-c3ccccc3)csc2ncn1/N=C/c1c2ccccc2cc2ccccc12 ?
Cruzain noTriton: 10µM*; Cruzain inh Det: -4.6%

How did Cc1cc(C(=O)Cn2nc(C(=O)O)c3ccccc3c2=O)c(C)n1-c1ccc(F)cc1 do in these assays?
Cruzain noTriton: 25.1µM*; Cruzain inh Det: -8.6%

How did CC(C)c1ccc(NC(=O)Cn2nnc(C(=O)NCc3ccc(Cl)cc3)c2N)cc1 do in these assays?
Cruzain noTriton: 7.94µM*; Cruzain inh Det: -0.5%

How did CCOc1cccc(C(=O)Nc2ccc(N3CCN(S(C)(=O)=O)CC3)cc2)c1 do in these assays?
Cruzain noTriton: 2.3%; Cruzain inh Det: 5.5%

Results for CCN1CCc2nc(NC(=O)CC(c3ccccc3)c3ccccc3)sc2C1 ?
Cruzain noTriton: 31.6µM*; Cruzain inh Det: 0.1%

Results for Cc1ccc(CN2C(=O)C3(c4ccccc42)N(c2ccc(C)c(Cl)c2)C(=O)CS3(=O)=O)cc1 (stereo not given) ?
Cruzain noTriton: 1.26µM*; Cruzain inh Det: -4.0%

What do the screens show for `CCOc1ccccc1NC(=O)c1cnn2c(C(F)F)cc(-c3ccccc3)nc12`?
Cruzain noTriton: -19.4%; Cruzain inh Det: -2.8%

How did C#CCn1c(=NC(=O)c2ccc(Cl)s2)sc2cccc(OC)c21 do in these assays?
Cruzain noTriton: inconclusive; Cruzain inh Det: 4.9%

How did N#C/C(=C\C=C\c1ccccc1)c1nc(-c2ccc3c(c2)OCO3)cs1 do in these assays?
Cruzain noTriton: 25.1µM*; Cruzain inh Det: -4.1%

What do the screens show for `Fc1ccccc1COc1ccccc1/C=N/Nc1nc(N2CCCC2)nc(N2CCCC2)n1`?
Cruzain noTriton: inconclusive; Cruzain inh Det: -2.6%

Results for CC(C)(C)n1ncc2c(=O)n(CC(=O)NCCc3ccccc3)cnc21 ?
Cruzain noTriton: 0.7%; Cruzain inh Det: 0.4%

Results for CCOc1ccccc1C(=O)NCC(=O)OCC(=O)NCCc1ccc(S(N)(=O)=O)cc1 ?
Cruzain noTriton: 15.8µM*; Cruzain inh Det: 25.1µM*

How did O=S(=O)(c1ccccc1)c1nc(-c2ccco2)oc1NCc1ccccc1 do in these assays?
Cruzain noTriton: 25.1µM*; Cruzain inh Det: 22.4µM*

Results for Nc1c(N=Nc2ccc(-c3ccc(N=Nc4cc(S(=O)(=O)O)c5ccccc5c4N)cc3)cc2)cc(S(=O)(=O)O)c2ccccc12 ?
Cruzain noTriton: inconclusive; Cruzain inh Det: 2.82µM*

What do the screens show for `OC[C@@H]1[C@@H](c2ccc(Cl)cc2)C(c2ccccc2)=NN1c1ccccc1`?
Cruzain noTriton: -18.3%; Cruzain inh Det: 0.3%

What do the screens show for `CCOC(=O)C(C)Sc1nnc2ccc3ccccc3n12` (stereo not given)?
Cruzain noTriton: -3.5%; Cruzain inh Det: -4.1%

How did N#C/C(=C/c1ccc(O)cc1)c1nc(-c2ccc(-c3ccccc3)cc2)cs1 do in these assays?
Cruzain noTriton: 10.2%; Cruzain inh Det: 0.3%

Results for CCc1ccc(NC(=O)CO/N=C(\C)c2cc3ccccc3o2)cc1 ?
Cruzain noTriton: -8.9%; Cruzain inh Det: -9.0%

What do the screens show for `CC(C)c1ccccc1NC(=O)COC(=O)CCN1C(=O)/C(=C\C=C\c2ccccc2)SC1=S`?
Cruzain noTriton: 15.8µM*; Cruzain inh Det: -10.8%

How did CCOC(=O)c1c(N2C(=O)C3C4C=CC(O4)C3C2=O)sc2c1CCCC2 (stereo not given) do in these assays?
Cruzain noTriton: 19.3%; Cruzain inh Det: 5.6%

Results for CCCCNc1oc(-c2ccc(OC)cc2)nc1S(=O)(=O)c1ccccc1 ?
Cruzain noTriton: inconclusive; Cruzain inh Det: 28.2µM*

Results for O=S(=O)(c1ccccc1C(F)(F)F)N1CCN(S(=O)(=O)c2ccccc2C(F)(F)F)CC1 ?
Cruzain noTriton: 20µM*; Cruzain inh Det: 3.2%

Results for COc1ccc(NC(=O)C2CCC(CNS(=O)(=O)c3csc(C(N)=O)c3)CC2)cc1 (stereo not given) ?
Cruzain noTriton: 3.9%; Cruzain inh Det: 3.4%

What do the screens show for `CCN(CC)CCSc1nnc2c3cc(F)ccc3n(C)c2n1`?
Cruzain noTriton: 12.6µM*; Cruzain inh Det: 15.8µM*

Results for Cc1c(C(=O)Nc2cccc(-c3nc4ccccc4s3)c2)oc2ccc(F)cc12 ?
Cruzain noTriton: -0.2%; Cruzain inh Det: -0.1%

What do the screens show for `Clc1ccccc1-c1nccc(NCc2cccs2)n1`?
Cruzain noTriton: 11.3%; Cruzain inh Det: 4.0%

Results for O=C(COC(=O)Cc1ccsc1)NC1CCCCCC1 ?
Cruzain noTriton: 6.7%; Cruzain inh Det: 5.1%

What do the screens show for `Cc1ccc(Cn2ccnc2SCC(=O)Nc2ccc3c(c2)OCO3)cc1`?
Cruzain noTriton: 1.1%; Cruzain inh Det: -4.5%

What do the screens show for `CN(C)Cc1c(O)ccc2oc(Cc3ccccc3)cc12`?
Cruzain noTriton: -5.4%; Cruzain inh Det: -0.6%

How did CC(=O)c1ccc(NC(=O)c2cc(-c3ccc(C)s3)nc3ccccc23)cc1 do in these assays?
Cruzain noTriton: 4.5%; Cruzain inh Det: -2.9%

What do the screens show for `CCOC(=O)C1CCN(C(=O)c2c(C)nn(-c3ccc(F)cc3)c2-n2cccc2)CC1`?
Cruzain noTriton: inconclusive; Cruzain inh Det: -2.7%

Results for Cc1ccc(NC(=O)c2oc3ccc(S(=O)(=O)N4CCCCCC4)cc3c2C)c(C)c1 ?
Cruzain noTriton: 3.9%; Cruzain inh Det: 4.4%

How did Cc1cc(OCC(=O)Nc2ccc(N3CCN(C(=O)c4ccco4)CC3)cc2)cc(C)c1Cl do in these assays?
Cruzain noTriton: 0.8%; Cruzain inh Det: -0.3%

What do the screens show for `COc1ccc(Cl)cc1NC(=O)C(=O)N/N=C/c1cc(C)n(-c2ccc(C)cc2)c1C`?
Cruzain noTriton: 12.6µM*; Cruzain inh Det: -8.9%

Results for CC(=O)c1ccc(NC(=O)CN2C(=O)CN(C)C(=O)c3ccccc32)cc1 ?
Cruzain noTriton: 15.6%; Cruzain inh Det: 0.9%

What do the screens show for `N#CCc1c(C#N)c(N)nc(N2CCN(Cc3ccc4c(c3)OCO4)CC2)c1C#N`?
Cruzain noTriton: -27.1%; Cruzain inh Det: -5.4%

How did O=C(Nc1nc2c(F)cccc2s1)c1ccc(S(=O)(=O)N2CCCc3ccccc32)cc1 do in these assays?
Cruzain noTriton: -1.3%; Cruzain inh Det: 1.2%

Results for Cn1cnc(S(=O)(=O)N2CCC(C(=O)NCc3ccc(Cl)cc3)CC2)c1 ?
Cruzain noTriton: -2.2%; Cruzain inh Det: -1.3%

How did CC(C)c1cnc2c(c1SCC(=O)Nc1cccc(F)c1)c(=O)n(C)c(=O)n2C do in these assays?
Cruzain noTriton: -2.6%; Cruzain inh Det: -0.9%

How did COc1ccc(C2CC(c3ccccc3)=NN2C(=O)COC(=O)c2cnc(Cl)c(Cl)c2)cc1 (stereo not given) do in these assays?
Cruzain noTriton: 5.01µM*; Cruzain inh Det: -3.3%

How did O=C(CN1C=NS(=O)(=O)c2ccccc21)Nc1ccc(F)cc1 do in these assays?
Cruzain noTriton: 6.7%; Cruzain inh Det: 1.8%

Results for COc1cccc(-n2cc(C(=O)Nc3ccccc3C(N)=O)c3ccccc3c2=O)c1 ?
Cruzain noTriton: -0.5%; Cruzain inh Det: -9.6%

What do the screens show for `Cc1nn2c(N)c(C#N)cnc2c1-c1ccccc1`?
Cruzain noTriton: 9.6%; Cruzain inh Det: -4.8%

What do the screens show for `COc1cccc(/C=C/c2nc(C#N)c(NC3CCCCC3)o2)c1`?
Cruzain noTriton: 4.0%; Cruzain inh Det: -4.6%

How did COc1ccc(-c2cc(=O)oc3c4c(ccc23)OCN(Cc2ccccc2)C4)cc1 do in these assays?
Cruzain noTriton: 25.1µM*; Cruzain inh Det: -25.4%

What do the screens show for `O=C(c1ccc2c(c1)OCO2)[C@@H]1[C@@H]2C(=O)N(C3CCCCC3)C(=O)[C@@H]2C2c3ccccc3C=CN21` (stereo not given in full)?
Cruzain noTriton: 20µM*; Cruzain inh Det: -2.2%

How did COc1ccc(Cn2nnc(C(=O)Nc3cc(OC)ccc3OC)c2N)cc1 do in these assays?
Cruzain noTriton: 4.2%; Cruzain inh Det: -6.5%

Source: PubChem (National Center for Advancing Translational Sciences (NCATS))
